This excerpt belongs to a sample that is enriched for hits.
TTR transcr act: activators of transthyretin transcription; activation, % at 16.7 µM; 1.3% of 92,000 active; SH-SY5Y TTR promoter Gaussia luciferase, luminescence; 100% = recombinant luciferase protein wells; AID 1117267;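 active = activation above the mean of all tested compounds plus 3 SD, cut at about 9.5% in these data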;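 note: cells exposed to compounds for one day before reading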
HuH7 TTR inh: HuH7 TTR transcription inhibition, counter-screen | shares compounds with TTR transcr act | HuH7 TTR promoter-Gaussia luciferase reporter, luminescence | inhibition, % at 16.7 µM | 4% of 1,100 active;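 active = average inhibition above the solvent-only control wells' mean plus 3 SD, cut at about 15% in these data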;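 note: inhibitors lower well luminescence so higher value means more inhibition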
TTR up confirm: confirmation of human transthyretin transcription activators; shares compounds with TTR transcr act; SHSY5Y TTR promoter Gaussia luciferase, luminescence; 100% = purified Lucia enzyme wells, no cells; activation, % at 16.7 µM; 1,100 tested, under 10 active; AID 1117280;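 active = mean activation above a set limit taken from the earlier primary screen, cut at about 11% in these data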
Numbers stand for hits.

What do the screens show for `CSc1ccccc1C(=O)Nc1nccs1`?
TTR transcr act: inactive

Results for COc1ccc(CN(C)C[C@H]2Oc3c(NC(=O)Nc4ccccc4)cccc3C(=O)N([C@H](C)CO)C[C@@H]2C)cc1 ?
TTR transcr act: inactive

Results for N=c1c2c(ccn1CCCc1ccccc1)Oc1ccc3ccccc3c1C2c1ccccc1 (centres undefined) ?
TTR transcr act: inactive

Results for O=[N+]([O-])c1ccc(Cn2ccc3ccc(-c4ccc5ccn(Cc6ccccc6)c5c4)cc32)cc1 ?
TTR transcr act: inactive

Results for CCC(C)NCCCCOc1ccc(Br)cc1 (centres undefined) ?
TTR transcr act: 10; HuH7 TTR inh: inactive; TTR up confirm: inactive

What do the screens show for `C[C@@H]1CCCCO[C@H](CN(C)S(=O)(=O)c2cccs2)[C@H](C)CN([C@@H](C)CO)C(=O)c2cc(NC(=O)NC3CCCCC3)ccc2O1`?
TTR transcr act: inactive

Results for COC(CNC(=O)[C@H](Cc1c[nH]c2ccccc12)NC1(C(=O)NC2CCCCC2)CCCCC1)OC ?
TTR transcr act: inactive

What do the screens show for `CCCCn1c(SCC(=O)Nc2oc(C)c3c(C)n[nH]c(=O)c23)nc2cc(S(N)(=O)=O)ccc21`?
TTR transcr act: inactive

What do the screens show for `COC(=O)c1ccc(NC(=O)CCN2CCN(CCC(=O)Nc3ccc(C(=O)OC)cc3)CC2)cc1`?
TTR transcr act: inactive

How did COC(=O)c1cc(OC)c(OC)cc1NC(=S)Nc1cc(Cl)ccc1OC do in these assays?
TTR transcr act: inactive

Results for CCOC(=O)N1CCN(C(=O)C[C@H]2C[C@@]3(C(=O)OC)C(=C[C@H](C(C)C)O[C@@H]3C3CC3)N(Cc3ccc(Cl)cc3Cl)C2=O)CC1 ?
TTR transcr act: inactive

What do the screens show for `CC(NC(=O)C1CCC1)c1ccc2c(c1)OCO2` (centres undefined)?
TTR transcr act: inactive

Results for O=c1[nH]c2ccccc2nc1N1CCOCC1 ?
TTR transcr act: inactive

How did O=Cc1ccc(OCc2ccc3c(c2)OCO3)cc1 do in these assays?
TTR transcr act: 9.8; HuH7 TTR inh: inactive; TTR up confirm: inactive

Results for O=S1(=O)c2ccc(N3CCC[C@H]3CO)cc2O[C@H]2CCN1C2 ?
TTR transcr act: inactive

What do the screens show for `COc1cccc(C(=O)Nc2nc(-c3ccncc3)cs2)c1`?
TTR transcr act: inactive

What do the screens show for `C[C@H]1[C@@H](OC(=O)NCc2cccs2)CC[C@@]23CCCN2C(=O)CCC[C@@H]13`?
TTR transcr act: inactive

What do the screens show for `C[C@]12CC[C@H](O)CC1=C[C@H](O)C1C2CC[C@@]2(C)C1CC[C@@]2(O)C#Cc1ccc(CN)cc1` (some centres undefined)?
TTR transcr act: 12; HuH7 TTR inh: inactive; TTR up confirm: inactive

How did O=C(NC1CCCCN(Cc2ccc(Cl)cc2)C1=O)c1cccc([N+](=O)[O-])c1 (centres undefined) do in these assays?
TTR transcr act: inactive

Results for CC(C)(C)NC(=O)c1nn(Cc2ccccc2)c(=O)c2ccccc12 ?
TTR transcr act: 10; HuH7 TTR inh: inactive; TTR up confirm: inactive

Results for O=C(O)c1ccccc1SC1CC(=O)N(c2cccc3ccccc23)C1=O (centres undefined) ?
TTR transcr act: inactive

How did COc1ccc(-c2cc3ccccc3oc2=O)cc1NC(=O)c1cccnc1 do in these assays?
TTR transcr act: inactive

What do the screens show for `Nc1[nH]c(C(=O)c2ccccc2)c(-c2ccc(Br)cc2)c1C(=O)N1CCN(CCO)CC1`?
TTR transcr act: inactive

Results for COc1cccc(-c2cc3nc(C)c(C)c(N4CCN(Cc5ccco5)CC4)n3n2)c1 ?
TTR transcr act: inactive

What do the screens show for `COC(=O)[C@]12C[C@H](CC(=O)N3CCCC3)C(=O)N(Cc3cccc4ccccc34)C1=C[C@H](C(C)C)O[C@@H]2C1CC1`?
TTR transcr act: inactive

Results for CCOC(=O)[C@@]12CCC3=C1N(CCC3)C(=O)[C@H](CC(=O)NCc1ccccc1)C2 ?
TTR transcr act: inactive

Results for O=C(Nc1ccc2ncccc2c1)c1ccccc1Cl ?
TTR transcr act: 11; HuH7 TTR inh: inactive; TTR up confirm: inactive

What do the screens show for `CC(c1ccccc1)N1CC[C@H]2C=CC[C@@H](C(=O)Nc3ccc(F)c(F)c3)[C@H]2C1=O` (some centres undefined)?
TTR transcr act: inactive

Results for COc1cc(OC)c2ccc(=O)oc2c1C(CC(=O)N1CCOCC1)c1ccc2c(c1)OCO2 (centres undefined) ?
TTR transcr act: 14.4; HuH7 TTR inh: inactive; TTR up confirm: inactive

Results for Cc1ccccc1OCC(=O)NNC(=S)NC(=O)c1ccco1 ?
TTR transcr act: inactive

Results for O=S(=O)(Cc1cc(-c2ccc(Cl)cc2)no1)c1ccccc1 ?
TTR transcr act: 12; HuH7 TTR inh: inactive; TTR up confirm: inactive
